Measurements from PubChem BioAssay (NCI).
Compounds without any hit were thinned out: in the full panel of roughly 79,000, 15% have a hit. Rule as the data show it: active = growth inhibition above about 70%; inactive = the rest.

Experiments:
[1] = NCI Yeast Anticancer Drug Screen. Data for the rad50 strain (AID 155);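 also: 0% = growth of vehicle-only cultures of the same strain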; details: S. cerevisiae rad50 strain growth inhibition; at 50.0 µM; hits give high values
Outline: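 Compounds were tested on a yeast strain with an engineered DNA damage repair alteration; the reported value is growth inhibition normalised to vehicle treatment.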

[2] = NCI Yeast Anticancer Drug Screen. Data for the mec2-1 strain (AID 157); details: S. cerevisiae mec2-1 strain, at 50.0 µM, hits give high values
Outline: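 Cells of the genetically defined mec2-1 yeast strain are incubated with test compound. Inhibition of growth is calculated against vehicle-treated controls.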

[3] = NCI Yeast Anticancer Drug Screen. Data for the sgs1 mgt1 strain (AID 161);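 also: 0% = growth of cultures given vehicle only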; details: S. cerevisiae sgs1 mgt1 strain, at 50.0 µM, hits give high values
Outline: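 Test agents were incubated with a DNA-repair-mutant yeast strain. Growth was then read and compared against vehicle-treated controls.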

[4] = NCI Yeast Anticancer Drug Screen. Data for the cln2 rad14 strain (AID 165);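 also: 0% = growth equal to vehicle treated cultures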; details: S. cerevisiae cln2 rad14 strain, at 50.0 µM, hits give high values
Outline: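 The screen exposed genetically defined yeast (cln2 rad14) to test compounds and scored growth inhibition relative to vehicle-treated controls.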

[5] = NCI Yeast Anticancer Drug Screen. Data for the bub3 strain (AID 167); details: S. cerevisiae bub3 mutant strain, at 50.0 µM, hits give high values
Outline: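 Growth of a checkpoint-deficient yeast mutant is measured after compound exposure. Values represent inhibition relative to vehicle.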

[6] = NCI Yeast Anticancer Drug Screen. Data for the mlh1 rad18 strain (AID 175); details: S. cerevisiae mlh1 rad18 strain growth inhibition; at 50.0 µM; hits give high values
Outline: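 Compound-treated yeast growth, normalised to vehicle controls. Strain bears defined DNA repair mutations.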

Measured: growth inhibition

C1CCCC2(CCC1)OCCO2
inactive: [1] 0.7% | [2] 10.4% | [3] -4.05% | [4] -9.55% | [5] 17.1% | [6] 1.65%

Cn1c(=O)c2c(nc(NN)n2C)n(C)c1=O
inactive: [1] 1.15% | [2] -10.8% | [3] -2.65% | [4] -25% | [5] 10.9% | [6] 4.7%

CC(=O)Nc1ccc(O)c([N+](=O)[O-])c1
inactive: [1] 3.1% | [2] 3.3% | [3] 3.3% | [4] -36% | [5] -9.15% | [6] -11.4%

OC1CCC2CCCC2C1 (stereo not drawn)
inactive: [1] 1.6% | [2] -1.7% | [3] -2.2% | [4] 1% | [5] -8.6% | [6] -1.2%

COc1cc(OC)c(C(C)=O)c(O)c1OC
inactive: [1] 2.75% | [2] 1.05% | [3] 10.9% | [4] 10.6% | [5] 11.1% | [6] 15.2%

CN(C)/C=N/NC(=O)C(O)c1ccccc1 (stereo not drawn)
inactive: [1] 10.3% | [2] 2.2% | [3] 4.45% | [4] 18.2% | [5] 34.4% | [6] -19.6%

O=C(N/N=C/C=C/c1ccccc1)c1ccccc1O
inactive: [1] -1.8% | [2] 43% | [3] 56.2% | [4] -31.7% | [5] 43.4% | [6] 29.6%

Cc1cc(=O)[nH]c2cc(NN)ccc12
inactive: [1] 10.2% | [2] -3.85% | [3] 4.85% | [4] -4.35% | [5] -0.45% | [6] 8.55%

CCOC(=O)CC(C)CCO (stereo not drawn)
inactive: [1] 5.4% | [2] -5.8% | [3] -11.4% | [4] -0.2% | [5] -0.3% | [6] -8.9%

CC(NC(CC12CC3CC(CC(C3)C1)C2)C(N)=O)c1ccccc1 (stereo not drawn)
inactive: [1] -17.8% | [2] -20.8% | [3] -2.3% | [4] 14.1% | [5] 15.3% | [6] -18.4%

Nc1ccc(N=Nc2ccccc2)c(N)c1
inactive: [1] 29.5% | [2] 19.6% | [3] 27% | [4] -52.1% | [5] 8.55% | [6] 28.6%

O=c1c2cc(S(=O)(=O)Nc3ccccc3Cl)ccc2ncn1NS(=O)(=O)c1ccc(Br)cc1
inactive: [1] 35.2% | [2] 1.8% | [3] 31.9% | [4] -0.4% | [5] 19.5% | [6] 23.9%

C/C(O)=C(/N=Nc1ccc(-c2nc3ccc(C)c(S(=O)(=O)O)c3s2)cc1)C(=O)Nc1ccccc1
inactive: [1] 12.7% | [2] -22.5% | [3] 21.2% | [4] 16% | [5] 19.9% | [6] 26.9%

CCCCS(=O)(=O)CCC(N)C(=O)O (stereo not drawn)
inactive: [1] -3.45% | [2] -9.45% | [3] 2.6% | [4] -36.2% | [5] -4.75% | [6] -11.5%

O=C1c2ccccc2C(=O)N1CCCO
inactive: [1] -4.55% | [2] -1.9% | [3] -15.4% | [4] -23.8% | [5] -17.7% | [6] 8.9%

NCC1CC1
inactive: [1] 19.1% | [2] -2.25% | [3] 9.75% | [4] 8.65% | [5] -11.8% | [6] 14.7%

CC(C)COc1ccc(O)cc1
inactive: [1] 8.95% | [2] -3.55% | [3] -16.5% | [4] -43.5% | [5] -11% | [6] 3.35%

CCCCCCCCCCCC(=O)N(C)CCS(=O)(=O)O
inactive: [1] 6.2% | [2] -28.8% | [3] 4.55% | [4] 13.1% | [5] -20.6% | [6] 8.45%

C1C[S][Ge]2([S]CCS1)[S]CCSCC[S]2
inactive: [1] -10.4% | [2] -30.5% | [3] -16.6% | [4] -15.5% | [5] -30.6% | [6] -14.8%

CCOC(=O)C(CS(=O)(=O)N(CC)CC)NC(=O)c1ccccc1 (stereo not drawn)
inactive: [1] -1.4% | [2] -10.6% | [3] 2.9% | [4] -10.8% | [5] 5.15% | [6] -18.6%

CCN(CC)C(=O)N1C=CC(C)C=C1
inactive: [1] -30.4% | [2] -15.1% | [3] -15.4% | [4] -43.1% | [5] 10.9% | [6] 5.5%

CC(=O)Oc1ccc(Nn2c3ccccc3c3ccccc32)c(C)c1
inactive: [1] 56.6% | [2] 47.9% | [3] 36.1% | [4] 54.6% | [5] 41.4% | [6] 43%

NC(=O)c1ccccc1O
inactive: [1] 13.5% | [2] 5.15% | [3] 11.4% | [4] 6.2% | [5] 0.6% | [6] 15.2%

CNc1ccc(C(=O)O)cc1C
inactive: [1] 1.25% | [2] 12.6% | [3] 9.8% | [4] -15.8% | [5] -56.4% | [6] 0.4%

CSCC[C@H](NC(C)=O)B1OCCO1
inactive: [1] 9.85% | [2] 21.4% | [3] 2.95% | [4] 6.05% | [5] -4.6% | [6] 19.5%

O=S(=O)(CS(=O)(=O)c1ccccc1Br)c1ccccc1Br
inactive: [1] -7.65% | [2] 30.3% | [3] -16% | [4] 13% | [5] 1.95% | [6] 6.95%

CCOC(=O)c1ccc(NC(=O)Nc2ccc(F)c([N+](=O)[O-])c2)cc1
inactive: [1] 7.3% | [2] 46.1% | [3] 46.5% | [4] 7% | [5] 28.9% | [6] 23.6%

CC(=O)N1CN2C(=O)CCC2c2cc(C)ccc21 (stereo not drawn)
inactive: [1] 10.1% | [2] 14.9% | [3] -2.65% | [4] 7.8% | [5] 0.95% | [6] -57.4%

CC1(C)N=C(N)N=C(N)N1c1ccc(NC(=O)Nc2ccccc2)cc1
inactive: [1] 16.6% | [2] -13.2% | [3] 16.1% | [4] -43.2% | [5] -2.35% | [6] 10.3%

NC(N)=NNC(=S)S
inactive: [1] 10.9% | [2] -5.15% | [3] 23.5% | [4] 5.1% | [5] 20.3% | [6] 12.8%

COc1ccc(/C(C)=N/NC(N)=S)cc1OC
inactive: [1] 6.65% | [2] -17.9% | [3] 2.45% | [4] 16% | [5] -13.3% | [6] 3.45%

c1c[nH]c(C2Nc3ccccc3CO2)c1 (stereo not drawn)
inactive: [1] -11.4% | [2] -13.2% | [3] -18.9% | [4] -22.6% | [5] 1.3% | [6] 9.85%

COc1nc(C(=O)NNC(=O)c2nc(OC)c3ccccc3c2-c2ccccc2)c(-c2ccccc2)c2ccccc12
inactive: [1] -6.9% | [2] -5.8% | [3] -19.2% | [4] -8.7% | [5] -17% | [6] 1.3%

COc1ccc(NC(=O)ON(C)C)cc1
inactive: [1] 4.45% | [2] -26.6% | [3] 5.15% | [4] -63.1% | [5] 3.75% | [6] -5.75%

CNCC(=O)Nc1ccc2c(c1)C(=O)c1ccc(NC(=O)CNC)cc1C2=O
inactive: [1] 11.5% | [2] 13.9% | [3] 19.4% | [4] -2.25% | [5] -11.9% | [6] 23.8%

Cc1ccccc1/C=C/C(=O)O
inactive: [1] -0.4% | [2] -9.95% | [3] -0.45% | [4] -13.6% | [5] -24.4% | [6] -12.7%

CSc1c(C#N)c2c(Cl)ncnc2n1C(C)=O
inactive: [1] 1.7% | [2] 14.3% | [3] 9.95% | [4] -71.5% | [5] -7.5% | [6] 5.35%

CCOc1ccc(/C=C2\N=C(c3cccc(Cl)c3)OC2=O)cc1
inactive: [1] 12.2% | [2] 15.3% | [3] 22.1% | [4] 19.6% | [5] 17.2% | [6] 13.7%
